Reference: PubChem BioAssay AID999 (SRMLSC, 2007)
The source made the active and inactive calls.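 The calls were made as follows: active = viability at or below 21.59%, 3 SD under the median of tested compounds; inactive = the rest.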

Assay: viability loss in PTEN-deleted cells – cell-based, validation, diverse DP compound set (AID 999);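 also: 100% = median luminescence of untreated cell control wells and 0% = no signal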
Details: HCT116 PTEN-null viability, CellTiter-Glo, 60 h; at 10 µM; active compounds read low

| SMILES | viability |
| --- | --- |
| COc1ccc2nc(S(=O)Cc3ncc(C)c(OC)c3C)[nH]c2c1 (stereo not given) | 92.7% (inactive) |
| C=C1OC(CO)(n2cnc3c(N)ncnc32)C(O)C1O (stereo not given) | 92.8% (inactive) |
| COc1ccc2c(c1)c(CC(=O)O)c(C)n2C(=O)c1ccc(Cl)cc1 | 105% (inactive) |
| CCn1cc(C(=O)O)c(=O)c2ccc(C)nc21 | 98.4% (inactive) |
| COC(=O)CCc1c(C)[nH]c(C(=O)OCc2ccccc2)c1C | 97.7% (inactive) |
| C[C@@H]1CC[C@]2(C(=O)O)CC[C@]3(C)C(=CCC4[C@@]5(C)C[C@@H](O)[C@H](O)[C@@](C)(CO)C5[C@H](O)C[C@]43C)C2[C@H]1C (stereo not given in full) | 84.7% (inactive) |
| CC1=C(/C=C/C(C)=C/C=C/C(C)=C/C(=O)O)C(C)(C)CCC1 | 93.7% (inactive) |
| O=C(O)c1cc(=O)c2c(OCC(O)COc3cccc4oc(C(=O)O)cc(=O)c34)cccc2o1 | 98.8% (inactive) |
| C[C@@H]1C(=O)O[C@@H]2CC34C5CC(C(C)(C)C)[C@]36C(O)C(=O)O[C@@H]6O[C@@]4(C(=O)O5)[C@@]12O (stereo not given in full) | 53.4% (inactive) |
| COc1ccc(CCN(C)CCCC(C#N)(c2ccc(OC)c(OC)c2)C(C)C)cc1OC (stereo not given) | 85.1% (inactive) |
| CC[N+](CC)(CC)CC(=O)Nc1c(C)cccc1C | 105% (inactive) |
| CC1=C(/C=C/C(C)=C/C=C/C(C)=C/C=C/C=C(C)/C=C/C=C(C)/C=C/C(=O)[C@]2(C)C[C@@H](O)CC2(C)C)C(C)(C)C[C@H](O)C1 | 80.7% (inactive) |
| COc1cc(Cc2cnc(N)nc2N)cc(OC)c1OC | 102% (inactive) |
| C[C@]12CC[C@@H]3c4ccc(O)cc4CC[C@H]3[C@@H]1CC[C@H]2O | 93.3% (inactive) |
| CCCC[C@@H](C=O)NC(=O)[C@H](CC(C)C)NC(=O)[C@H](CC(C)C)NC(C)=O | 15.1% (active) |
| O=c1c2ccccc2nc2n1CCc1c-2[nH]c2ccccc12 | 93.4% (inactive) |
| CSc1ccc(/C=C2/C(C)=C(CC(=O)O)c3cc(F)ccc32)cc1 | 98% (inactive) |
| CC1(C)[C@@H](O[C@H]2O[C@H](C(=O)O)[C@@H](O)[C@H](O)[C@H]2O[C@@H]2O[C@H](C(=O)O)[C@@H](O)[C@H](O)[C@H]2O)CC[C@]2(C)[C@H]3C(=O)C=C4[C@@H]5C[C@@](C)(C(=O)O)CC[C@]5(C)CC[C@@]4(C)[C@]3(C)CC[C@@H]12 | 103% (inactive) |
| NCC(=O)N[C@@H](CCCN=C(N)N)C(=O)NCC(=O)N[C@@H](CC(=O)O)C(=O)N[C@@H](CC(N)=O)C(=O)N1CC[C@@H](C(=O)O)C1 | 98% (inactive) |
| Cn1c(=O)c2[nH]cnc2n(C)c1=O | 97.1% (inactive) |
| C[C@H]1c2cccc(O)c2C(O)=C2C(=O)[C@]3(O)C(O)=C(C(N)=O)C(=O)[C@@H](N(C)C)[C@@H]3[C@@H](O)[C@@H]21 | 90.5% (inactive) |
| CN1C2CCC1CC(OC(=O)C(CO)c1ccccc1)C2 (stereo not given) | 94.2% (inactive) |
| C=C(C)C1CC=C(C)C(O)C1 (stereo not given) | 89.2% (inactive) |
| C/C(=C\CNc1ncnc2c1ncn2[C@@H]1O[C@H](CO)[C@@H](O)[C@H]1O)CO | 91.5% (inactive) |
| C=C(C)[C@H]1CC=C(CO)CC1 | 96% (inactive) |
| COc1ccc(C2CNC(=O)C2)cc1OC1CCCC1 (stereo not given) | 96.5% (inactive) |
| COC(=O)C1=C(C)NC(C)=C(C(=O)OCCNCc2ccccc2)C1c1cccc([N+](=O)[O-])c1 (stereo not given) | 65.3% (inactive) |
| COc1cc([C@@H]2c3cc4c(cc3[C@H](O)[C@H]3COC(=O)[C@H]23)OCO4)cc(OC)c1OC | 24.6% (inactive) |
| Cc1ccc(Cl)c(Nc2ccccc2C(=O)O)c1Cl | 98.1% (inactive) |
| C[C@H](CCC(=O)O)[C@H]1CC[C@H]2[C@@H]3CC[C@@H]4C[C@H](O)CC[C@]4(C)[C@H]3CC[C@]12C | 97.2% (inactive) |
